Results on 8 compounds are retold here after PubChem BioAssay (NCI).

SMILES strings stand for the structures. Compounds without any hit were thinned out: in the full panel of roughly 83,000, 20% have a hit.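 Values shown are percent growth following 48 h exposure of cells in 96-well plates to a single concentration of compound; below 10 was considered active.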 A number with no mark means an inactive call. The source made the active and inactive calls.

Some test systems named below: SK-MEL-2 melanoma; EKVX NSCLC; SN12C renal; UO-31 renal; TK-10 renal; ACHN renal; CAKI-1 renal; A498 renal; CCRF-CEM leukemia; MOLT-4 leukemia; RPMI-8226 leukemia; OVCAR-8 ovarian; OVCAR-5 ovarian; OVCAR-4 ovarian; SK-OV-3 ovarian; IGROV1 ovarian; OVCAR-3 ovarian; HS 578T breast; NCI/ADR-RES ovarian.
Assay in all cases: NCI-60 one-dose screen, 48 h (100 = growth as untreated, 0 = no growth, -100 = all killed)
What all share (details): 10 µM unless noted

Consider `CCc1ccc2nc(NC(=O)Cc3csc(NC(=O)c4ccco4)n3)sc2c1`, for which the growth in the assay with SK-MEL-2 melanoma is 67.9%; in the assay on EKVX NSCLC it was 81.7%; in the assay on SN12C renal, 79.4%; in the assay on UO-31 renal, 60.5%; in the assay with TK-10 renal it was 82%; with ACHN renal, 57.2%. The growth was 60.1% in the assay on CAKI-1 renal; 83.9% in the assay with A498 renal; 87.2% in the assay on CCRF-CEM leukemia; 39.9% in the assay with MOLT-4 leukemia; 55.8% in the assay on RPMI-8226 leukemia; 43.3% in the assay on OVCAR-8 ovarian. Also, the growth is 83.1% in the assay with OVCAR-5 ovarian; 43.1% with OVCAR-4 ovarian; 65.1% in the assay with SK-OV-3 ovarian; -9.65% (active) in the assay on IGROV1 ovarian; 64.1% with OVCAR-3 ovarian; 31.4% in the assay with HS 578T breast. Moreover, the growth with NCI/ADR-RES ovarian is 77.5%.
`c1ccc(Nc2cc(-c3cccnc3)[nH]n2)cc1`: the growth with SK-MEL-2 melanoma is 112%; in the assay with EKVX NSCLC, 98.1%; in the assay on SN12C renal, 99.3%; in the assay with UO-31 renal, 80%; in the assay with TK-10 renal, 103%; in the assay on ACHN renal, 91.8%. Also, the growth is 90.1% with CAKI-1 renal; 69% in the assay on A498 renal; 106% with CCRF-CEM leukemia; 93.6% in the assay with MOLT-4 leukemia; 103% in the assay with RPMI-8226 leukemia; 95.8% with OVCAR-8 ovarian. Further, the growth with OVCAR-5 ovarian is 93.6%; in the assay on OVCAR-4 ovarian it was 96.6%; with SK-OV-3 ovarian it was 92.9%; in the assay with IGROV1 ovarian it was 95.7%; in the assay on OVCAR-3 ovarian, 100%; in the assay on HS 578T breast it was 101%. Besides, the growth in the assay on NCI/ADR-RES ovarian was 105%.
In the case of `Cc1cc(=O)oc2cc(OC(=O)CN3CCN(C)CC3)ccc12`, the growth in the assay on SK-MEL-2 melanoma is 106%; in the assay with EKVX NSCLC, 92.5%; in the assay with SN12C renal, 96.6%; in the assay on UO-31 renal, 92.8%; in the assay on TK-10 renal, 109%; in the assay on ACHN renal, 103%. Besides, the growth in the assay on CAKI-1 renal is 85.8%; in the assay on A498 renal, 97.2%; with CCRF-CEM leukemia it was 98.7%; in the assay on MOLT-4 leukemia, 101%; in the assay with RPMI-8226 leukemia, 103%; in the assay with OVCAR-8 ovarian it was 103%. For the same compound, the growth in the assay with OVCAR-5 ovarian is 101%; in the assay on OVCAR-4 ovarian, 96.6%; with SK-OV-3 ovarian it was 107%; in the assay with IGROV1 ovarian it was 115%; with OVCAR-3 ovarian, 105%; with HS 578T breast it was 97.9%. Moreover, the growth in the assay with NCI/ADR-RES ovarian was 105%.
Regarding `O=C(CSc1nccc(Nc2ccc(S(=O)(=O)Nc3nccs3)cc2)n1)c1ccc(C(F)(F)F)cc1`, the growth in the assay with SK-MEL-2 melanoma is 102%; in the assay on EKVX NSCLC, 94.4%; with SN12C renal it was 102%; in the assay on UO-31 renal, 69.2%; in the assay with TK-10 renal, 112%; with ACHN renal, 100%. In addition, the growth is 90.1% in the assay on CAKI-1 renal; 109% with A498 renal; 108% in the assay with CCRF-CEM leukemia; 112% in the assay on MOLT-4 leukemia; 104% with RPMI-8226 leukemia; 96.2% with OVCAR-8 ovarian. In addition, the growth is 111% with OVCAR-5 ovarian; 106% in the assay on OVCAR-4 ovarian; 96.9% in the assay with SK-OV-3 ovarian; 91.1% in the assay with IGROV1 ovarian; 112% in the assay with OVCAR-3 ovarian; 98.5% with HS 578T breast. Also, the growth in the assay with NCI/ADR-RES ovarian is 98.5%.
With `CCN1C(=O)N(CC)C2Nn3c(s/c(=C\c4ccc([N+](=O)[O-])cc4)c3=O)=NC21` (configuration not stated), the growth is 110% with SK-MEL-2 melanoma; 73.3% with EKVX NSCLC; 79.7% in the assay on SN12C renal; 55.1% in the assay with UO-31 renal; 69.9% in the assay on TK-10 renal; 74.9% with ACHN renal. Moreover, the growth in the assay with CAKI-1 renal is 79.8%; in the assay with A498 renal, 53.2%; in the assay on CCRF-CEM leukemia, 40.6%; in the assay with MOLT-4 leukemia it was 61.7%; in the assay with RPMI-8226 leukemia it was 51.8%; in the assay with OVCAR-8 ovarian, 66.7%. For the same compound, the growth with OVCAR-5 ovarian is 82.5%; in the assay on OVCAR-4 ovarian, 14.2%; with SK-OV-3 ovarian, 105%; in the assay with IGROV1 ovarian, 17.3%; in the assay with OVCAR-3 ovarian it was 11.6%; in the assay with HS 578T breast, 83.4%. For the same compound, the growth in the assay with NCI/ADR-RES ovarian is 23.4%.
In the case of `O=CN1N=C(c2ccc(Nc3ccnc4cc(Cl)ccc34)cc2)CC1c1ccccc1` (configuration not stated), the growth in the assay with SK-MEL-2 melanoma was 32.6%; in the assay with EKVX NSCLC, 46.2%; in the assay on SN12C renal, 53.8%; with UO-31 renal, 24.1%; in the assay with TK-10 renal, 59.7%; in the assay on ACHN renal, 33.4%. The growth is 38.2% in the assay with CAKI-1 renal; 21.2% with A498 renal; 15% in the assay with CCRF-CEM leukemia; 13.8% in the assay with MOLT-4 leukemia; 17.2% in the assay on RPMI-8226 leukemia; 51.8% in the assay on OVCAR-8 ovarian. The growth in the assay on OVCAR-5 ovarian was 84.1%; in the assay on OVCAR-4 ovarian, 39%; with SK-OV-3 ovarian, 41.3%; in the assay on IGROV1 ovarian, 50.2%; in the assay on OVCAR-3 ovarian, 14.6%; in the assay with HS 578T breast it was 47.5%. Further, in the assay on NCI/ADR-RES ovarian, the growth was 7.22% (active).
`O=C(CCCCCCSc1nc(-c2ccccc2)cc(-c2ccccc2)n1)NO`: the growth with SK-MEL-2 melanoma was 74%; in the assay with EKVX NSCLC it was 57.1%; with SN12C renal, 70.1%; in the assay with UO-31 renal, 22.3%; in the assay with TK-10 renal, 27.2%; in the assay with ACHN renal, 23%. Also, the growth with CAKI-1 renal is 13.7%; in the assay on A498 renal, 50%; with CCRF-CEM leukemia, 2.47% (active); with MOLT-4 leukemia, 5.23% (active); in the assay with RPMI-8226 leukemia it was 7.64% (active); in the assay on OVCAR-8 ovarian, 27.6%. For the same compound, the growth in the assay with OVCAR-5 ovarian is 38.9%; in the assay on OVCAR-4 ovarian, 59.1%; with SK-OV-3 ovarian, 47.8%; in the assay on IGROV1 ovarian it was 36.9%; in the assay with OVCAR-3 ovarian, 40%; in the assay on HS 578T breast, 43.1%. Also, the growth with NCI/ADR-RES ovarian was 0.776% (active).
`C/C(=C\C(=O)c1ccc(Cl)cc1)c1ccc(Cl)cc1`: the growth is 98% with SK-MEL-2 melanoma; 79% in the assay with EKVX NSCLC; 103% with SN12C renal; 59.3% with UO-31 renal; 74.7% in the assay with TK-10 renal; 98.3% in the assay on ACHN renal. For the same compound, the growth with CAKI-1 renal is 87.8%; in the assay on A498 renal it was 104%; with CCRF-CEM leukemia, 88.4%; with MOLT-4 leukemia, 92.6%; in the assay on RPMI-8226 leukemia it was 75%; in the assay on OVCAR-8 ovarian, 95.5%. For the same compound, the growth in the assay with OVCAR-5 ovarian was 62.3%; in the assay with OVCAR-4 ovarian, 67.3%; with SK-OV-3 ovarian, 94.3%; in the assay on IGROV1 ovarian it was 76.3%; with OVCAR-3 ovarian, 99.2%; with HS 578T breast it was 96.6%. In the assay with NCI/ADR-RES ovarian, the growth is 103%.
